# In PubChem BioAssay (NCATS):
# Inconclusive results are not listed. Values without a mark were called inactive. Active and inactive are the calls of the source. Calls follow the shape of the dose curve; as a rule, active = well fitted inhibition curve with a large enough effect; inconclusive = small, poorly fitted or top-dose-only effect; inactive = no such curve, though single readings can be large or run the other way.
# System: Zika virus NS2B-NS3 protease (linked construct)
# Assay: Primary screen NINDS Rhodamine qHTS for Zika virus inhibitors (AID 1347160); also: nearly all actives have a fitted effect of over 55% in size
# Conditions: purified NS2B-NS3 protease, Rhodamine110 substrate fluorescence; series mostly up to 57.1 µM; activity change, negative = inhibition: at the top concentration
# In short: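 Kinetic fluorescence (Ex 480 nm, Em 540 nm) over 15 min with 1.5 microM Rhodamine110 peptide and 25 nM linked protease.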
# % is scaled to controls: 0 for no effect and ±100 for the full control effect.
Structure (SMILES),"activity change, negative = inhibition",outcome
CCn1c(C(=O)N(C2CC2)C2CC2)cc2c3c(ncn3C)c(Nc3cc(C)n(C)n3)nc21,-13.4%,–
CNC(=O)c1ccc2cc(C3(O)CCn4cncc43)ccc2c1 (centres undefined),5.02%,–
O=c1[nH]cnc2c1ncn2[C@H]1CC[C@@H](CO)O1,–,inactive
CN(C)Cc1ccc(-c2nc3cccc4c3n2CCNC4=O)cc1,17.7%,–
COc1ccc(C2CC(c3ccccc3)=NN2c2ccc(S(N)(=O)=O)cc2)cc1 (centres undefined),5.87%,–
O=C(O)c1ccccc1C(=O)Nc1ccc(-c2ccccc2)cc1,3.98%,–
COCCOc1nc(-c2ccc(Cl)c(Cl)c2)n(-c2ccc(NC(=O)CCl)cc2)n1,33.9%,–
NC(=O)c1cnc(-c2ccc(C3(N)CCC3)cc2)c(-c2ccccc2)c1,–,inactive
Cc1ccccc1C(C(=O)NC1CCCCC1)N(C(=O)Cn1ccnc1C)c1cccc(F)c1 (centres undefined),11.6%,–
CC(=O)N(C)C1(c2ccccc2)CCN(CCC[C@]2(c3ccc(Cl)c(Cl)c3)CCCN(C(=O)c3ccccc3)C2)CC1,88.8%,–
COc1cc(N2CCC(N3CCN(C)CC3)CC2)ccc1Nc1ncnc(Nc2ccccc2S(=O)(=O)C(C)C)n1,42.6%,–
COc1ccc2c(Oc3ccc(NC(=O)c4c(C)n(CC(C)(C)O)n(-c5ccccc5)c4=O)nc3)ccnc2c1,113%,–
CO[C@H]1C=CO[C@@]2(C)Oc3c(C)c(O)c4c(O)c(c5c(c4c3C2=O)NC2(CCN(CC(C)C)CC2)N=5)=NC(=O)C(C)=CC=C[C@H](C)[C@H](O)[C@@H](C)[C@@H](O)[C@@H](C)[C@H](OC(C)=O)[C@H]1C,-5.66%,–
COc1ccc(C2Sc3ccccc3N(CCN(C)C)C(=O)C2OC(C)=O)cc1 (centres undefined),–,inactive [at 33.1 µM]
